TIM10 inh: TIM10 yeast growth inhibition; S. cerevisiae TIM10 strain growth, BacTiter-Glo luminescence, 24 h; actives 1.4% (n = 330,000); inhibition, % at 10 µM;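 active = inhibition of 40% or more at the single tested concentration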;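 note: wild-type TIM10 isogenic control strain grown at permissive 25 °C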
NALP1 yeast inh: inhibitors of NALP1 inflammasome in yeast; inhibition, % at 10 µM; S. cerevisiae NALP1/ASC/caspase-1 growth, X-gal OD620, 72 h; AID 2071; actives 0.61% (n = 280,000); in the data active = inhibition mostly above about 24%, no sharp cut-off; inactive = mostly below about 32%
tim23-1 inh: growth inhibitors of tim23-1 mutant yeast | inhibition, % at 20 µM | S. cerevisiae tim23-1 growth, BacTiter-Glo luminescence, 24 h | actives 1.3% (n = 330,000);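 active = growth inhibition of the mutant yeast at or above 50%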;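 note: temperature-sensitive mutant grown at 25 °C; plate controls were DMSO-treated mutant yeast for no effect and medium wells lacking yeast for full effect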
NALP3 yeast inh: blocks the NALP3 inflammasome reconstituted in yeast; Yeast reconstituted NLRP3/ASC/caspase-1, beta-gal luminescence, 24 h; inhibition, % at 10 µM; actives 0.39% (n = 330,000);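 active = inhibition of 50% or more; inactive = inhibition below 50%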;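 note: plate controls were induced DMSO wells for no effect and uninduced yeast grown without galactose for full effect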
tim10-1 inh: inhibits growth of tim10-1 mutant yeast | S. cerevisiae tim10-1 ts strain growth, BacTiter-Glo, 24 h | inhibition, % at 20 µM | actives 2.2% (n = 330,000) | AID 463190;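 active = inhibition of at least 40%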;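 note: mutant grown at 25 °C; 0% = DMSO wells with yeast and 100% = wells holding no yeast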
TIM10 conf: TIM10 yeast growth inhibition, confirmed; actives 63% (n = 4,600); shares compounds with TIM10 inh; inhibition, % at 10 µM; S. cerevisiae tim10 strain growth, BacTiter-Glo luminescence, 24 h;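 active = inhibition of yeast growth at or above a set limit in either of two replicates at 10 µM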;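 note: this counterscreen used the strain with wild-type TIM10; 0% = yeast with DMSO and 100% = medium wells lacking yeast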
Active calls of the source: *; / = not tested or not shown. Rows were chosen to be rich in hits. Some 4% of all compounds tested hit in one or more screens of this group.

SMILES | TIM10 inh | NALP1 yeast inh | tim23-1 inh | NALP3 yeast inh | tim10-1 inh | TIM10 conf
CCNC(=O)N(CCOC)CC1CCCN(C2Cc3ccccc3C2)C1 (centres undefined) | 51.0* | 15.7 | -6.6 | 17.3 | -15.1 | -7.8
O=C(Nc1nc(-c2cccs2)cs1)c1ccc([N+](=O)[O-])o1 | 62.5* | / | 44.7 | 16.9 | 11.7 | 87.2*
O=C1c2cccc(OCC(=O)N3CCCc4ccccc43)c2CCN1Cc1ccc(F)cc1 | 43.1* | 25.0 | 43.3 | 3.3 | 33.9 | -50.2
CCC(=O)N1CCC2(CC1)Oc1ccc(F)cc1C(=O)C21CC(c2ccc(Cl)cc2)=NO1 (centres undefined) | 11.5 | -0.5 | 25.8 | 9.6 | 14.1 | /
c1ccc(CNc2nc(-c3cccnc3)nc3ccccc23)cc1 | -26.5 | 9.0 | 38.8 | 20.2 | 26.3 | /
S=C(NCc1cccs1)Nc1ccc(Br)cc1Cl | 41.2* | 19.5 | 39.4 | 32.1 | 21.1 | 46.0*
CCCCN1C(=O)NC(NC(=O)c2ccco2)(C(F)(F)F)C1=O (centres undefined) | -0.9 | -0.5 | 8.0 | 2.4 | 14.2 | /
Cc1ccc(S(=O)(=O)CCSc2cccc(C(=O)Nc3ccccc3C(=O)O)c2)cc1 | 2.3 | 1.3 | 14.1 | 3.2 | 22.3 | /
COc1ccc(NC(=O)CN2CCN(C(=O)N3CCOCC3)CC2)cc1 | -15.9 | 22.1 | 5.7 | 12.4 | -2.9 | /
C=CCNc1nc(N)c([N+](=O)[O-])c(Nc2ccccc2OC)n1 | 40.9* | 3.4 | 30.8 | 20.7 | 34.1 | 69.2*
Cc1c(C(=O)NCc2ccc(F)cc2)c(-c2ccccc2)nn1-c1ccccc1 | 43.3* | 3.0 | 26.4 | 12.7 | 28.0 | 36.9*
COc1ccc(CC2(CO)CCN(Cc3cccn3-c3ccccn3)CC2)cc1 | -6.7 | -2.0 | 4.5 | -0.7 | 17.5 | /
COc1ccccc1N1CCN(C(=O)c2ccc([N+](=O)[O-])s2)CC1 | 42.8* | 24.1 | 34.8 | 2.3 | 24.8 | -12.6
Cc1cc(NCCCO)n2nc(-c3cccs3)cc2n1 | 8.1 | 5.5 | -5.7 | 4.0 | 24.0 | /
C/C(=N\NC(=S)NCc1ccccc1)c1ccc2ccccc2c1 | 53.7* | 7.5 | 43.8 | 26.7 | 38.8 | -12.1
O=[N+]([O-])c1cc([N+](=O)[O-])c2c(=Nc3ccccc3)n(-c3ccccc3)n(O)c2c1 | 49.8* | -11.7 | 47.7 | 19.7 | 18.1 | 66.3*
CCCOc1ccccc1C(=O)Nc1ccc(S(=O)(=O)N2CCN(C)CC2)cc1 | 3.1 | 6.3 | 18.8 | 20.7 | 22.8 | /
c1ccc(-c2csc(Nc3ccc4c(c3)OCCO4)n2)cc1 | 41.4* | 10.9 | 31.8 | 22.9 | 36.8 | 5.2
CC1(C)Cc2c(cnn2-c2ccccc2)C(NC(=O)CCN2CCCCO2)C1 (centres undefined) | 8.3 | -0.8 | 19.1 | 13.6 | 13.9 | /
O=C(O)c1ccc(/C=C/c2ccc3cccc(O)c3n2)cc1 | 14.6 | -20.9 | 20.9 | 18.7 | 17.8 | /
O=C(Cc1ccccc1)N/N=C/c1cc(Br)cc(Cl)c1O | 44.7* | 19.2 | 38.1 | 23.9 | 38.9 | 50.6*
CCC(=O)c1ccc(OCC(=O)N2CCN(S(=O)(=O)c3ccc(Cl)s3)CC2)cc1 | 10.5 | / | 27.2 | 0.7 | 16.9 | /
CCc1ccccc1NC(=S)N(Cc1cccs1)C1CCCC1 | 40.1* | 3.0 | 10.9 | -14.4 | 34.2 | 15.3
CCNc1nc(N)c(C(=O)c2ccc(Cl)s2)s1 | 44.3* | 9.5 | 21.2 | 30.4 | 32.7 | 41.0*
COC(=O)Cc1ccc(NC(=S)NCCSc2ccc(C)cc2)cc1 | 54.6* | 12.9 | 13.4 | 24.0 | 38.9 | 35.5*
SMILES | TIM10 inh | NALP1 yeast inh | tim23-1 inh | NALP3 yeast inh | tim10-1 inh | TIM10 conf
O=C(COc1ccc(Cl)cc1Cl)NNC(=S)Nc1ccc(F)cc1 | 45.1* | 9.6 | 41.3 | -16.0 | 38.3 | 37.7*
Oc1ccc(/C=N/NC(=S)Nc2cccnc2)cc1 | -6.7 | / | 2.2 | 12.5 | 13.2 | /
Cc1ccccc1-c1nc2sc(C)c(C)c2c(=O)o1 | -22.0 | 15.9 | 12.5 | 14.3 | 3.2 | /
Cn1c(SCC(=O)Nc2cc(C(C)(C)C)nn2-c2ccccc2)nc2ccccc21 | 43.4* | 20.6 | 40.2 | 9.0 | 29.2 | -20.2
Cc1cc(NC(=O)Nc2cccc(Cl)c2)n(-c2ccccc2)n1 | -11.5 | 8.5 | 12.5 | 5.6 | 11.8 | /
O=C(NC1CCc2ccccc21)c1cc(COc2ccc(F)cc2Cl)on1 (centres undefined) | 67.9* | 0.9 | 15.5 | 9.7 | 11.5 | -1.4
COc1cc(/C=N/Nc2nc(Nc3ccccc3)nc(-n3nc(C)cc3C)n2)cc(OC)c1OC | 14.5 | -18.8 | 3.5 | -3.7 | 25.8 | /
O=C(Nc1cccc(Cl)c1N1CCCC1)c1ccc(Br)o1 | -42.8 | 12.1 | 12.1 | 19.0 | 13.6 | /
COc1ccccc1-c1ccc(Nc2cccc(C(F)(F)F)c2)nn1 | -8.5 | 8.3 | -5.2 | 3.1 | 8.3 | /
Cc1cccc(C(=O)NCCNc2nc3cc(C)c(C)cc3cc2C)c1 | 45.1* | 3.4 | 30.5 | -0.5 | 34.1 | 39.4*
CCOC(=O)Nc1cccc(OCC(=O)Nc2ccc3c(c2)CCC3)c1 | 49.2* | / | 29.3 | 31.7 | -24.5 | 2.7
O=C(COc1ccccc1Cl)N1CCN(c2ccc([N+](=O)[O-])c(N3CCCCC3)c2)CC1 | 18.6 | 23.5 | 37.9 | 17.3 | 22.3 | /
CCOc1ccc(OCC)c(NC(=O)CN2CCN(CC(=O)NC(C)C)CC2)c1 | 12.0 | 13.8 | 6.4 | -5.5 | 3.0 | /
CCC(=O)Nc1nnc(-c2ccccn2)o1 | 6.6 | 19.3 | 4.3 | 2.1 | 5.2 | /
CN1/C(=C\C(=O)COC(=O)c2nccnc2N)C(C)(C)c2ccccc21 | 0.7 | / | 15.7 | 22.1 | 12.6 | /
C=CCn1c(SCC(=O)N(C(C)CC)C2CCS(=O)(=O)C2)nc2ccccc2c1=O (centres undefined) | 5.0 | / | -1.9 | 12.2 | 13.6 | /
COc1cc(OC)cc(-c2nc3ccccc3c(=O)n2OC(=O)c2ccc(C)c(C)c2)c1 | 50.3* | 29.3 | 48.8 | 33.7 | 37.5 | 25.2
O=C(c1cccc2ccccc12)N1CCC(N2CCN(c3ccccc3)CC2)CC1 | -0.8 | 7.6 | 2.0 | -5.1 | 17.5 | /
CC(C)COP(=O)(c1ccc(N(C)C)cc1)C(O)c1ccc(Br)cc1 (centres undefined) | 42.3* | 14.9 | 26.1 | 3.2 | 27.0 | 34.6*
COC(=O)C1=C(C)OC(N)=C(C#N)C1c1cccnc1 (centres undefined) | 13.8 | -0.7 | 19.9 | 23.4 | 7.8 | /
COc1ccc(N(CC(=O)Nc2cc(Cl)ccc2OC)S(=O)(=O)c2c(C)[nH]c(=O)[nH]c2=O)cc1 | 43.7* | 4.4 | -0.1 | -0.9 | -8.1 | -2.5
CC(=O)c1ccc(OC(=O)CCc2ccccc2)cc1 | 5.6 | 13.1 | 23.8 | 2.5 | 8.8 | /
COc1ccc(Br)cc1CN1CCCCCC1 | -3.1 | 6.6 | -8.7 | 5.6 | -12.3 | /
COc1ccc(/C=C/C(=O)Nc2ccccc2C(=O)NCC(c2ccc(OC)cc2)N(C)C)cc1 (centres undefined) | 17.1 | 14.2 | 15.6 | 24.0 | 14.9 | /
O=C(Nc1ccc2nc(-c3cccs3)[nH]c2c1)c1cccs1 | 51.8* | 13.1 | 36.0 | -5.9 | 8.9 | 33.2*
